Source: PubChem BioAssay (Broad Institute)
NSD2 HMT inh – NSD2 histone methyltransferase inhibitors, primary screen, biochemical, AlphaScreen, single concentration, set 2; 310,000 compounds, 0.54% hits; AID 743445, 2014; inhibition, % at 12.5 µM; NSD2 peptide methylation, 120 min; in the data active = inhibition above about 50%
MITF TRPM1 HTS – activators of MITF-driven TRPM1 promoter reporter, primary screen, cell-based, SK-MEL-5, luciferase, single point | SK-MEL-5 TRPM1-promoter luciferase, 24 h; % of positive control, neutral wells = 0 | AID 588334, 2011 | 300,000 compounds, 0.75% hits | activation, % at 12.5 µM;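 active = mean activation of at least 80% with every replicate also reaching 80%; inconclusive = mean reaches 80% but some replicate falls short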;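 also: 0% = neutral control wells and 100% = parthenolide positive control wells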
TRPM1 prom inh – inhibitors of MITF-dependent TRPM1 promoter reporter, primary screen, cell-based, SK-MEL-5, single point, luciferase | inhibition, % at 12.5 µM | SK-MEL-5 TRPM1 promoter luciferase, 24 h | 330,000 compounds, 0.83% hits;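 active = mean inhibition across replicates of 60% or more, whatever share of single replicates reaches that level; inconclusive = some that reach 60%, reason not given; inactive = mean inhibition across replicates below 60%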
PfHsp90 yeast 2 – growth inhibition of PfHsp90-expressing yeast, primary screen, antimalarial PfHsp90 inhibitor project, S. cerevisiae, BacTiter-Glo luminescence, single point, set 2; BacTiter-Glo ATP, 48 h; yeast lacking PDR1 and PDR3 efflux regulators; inhibition, % at 9.4 µM; 310,000 compounds, 0.32% hits;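 active = every replicate shows inhibition above about 80%, whatever the replicate mean, limit read from the data; inconclusive = mean inhibition reaches the set limit but some replicate falls short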;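 also: 0% = DMSO neutral controls and 100% = 20 µM radicicol positive controls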
N-glyco inh – increase of ERlucT glycosylation luciferase signal, primary screen, N-linked glycosylation inhibitor project, D54 ERlucT cells, luminescence, set 2. D54 ERlucT glycosylation luciferase reporter, 24 h; percent of 100 nM tunicamycin response. reporter increase, % at 12.5 µM. 360,000 compounds, 0.23% hits;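 active = mean luciferase reporter signal, scaled so untreated is 0 and the glycosylation-blocking control 100, at or above a set limit in every replicate; inconclusive = mean reaches the limit but not every replicate does; inactive = mean below the limit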;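 also: luciferase carries N-glycosylation sites so blocking glycosylation raises the light; 0% = median of neutral control wells and 100% = median of 100 nM tunicamycin wells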
Wnt act – Wnt/beta-catenin pathway activators, primary screen, cell-based, plate reader, single point | activation, % at 9.35 µM | 300,000 compounds, 1.2% hits | Wnt/beta-catenin reporter cell assay, activator; in the data active = activation above about 30%, passing the limit was not always enough; inconclusive = no clear call, values can overlap the other calls;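 also: 0% = neutral control wells and 100% = positive control wells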
The depositor's hits bear a star; ? = inconclusive; nt = not tested or not shown. Sampled rows, rich in hits. Any-hit rate of the full collection: about 2.9%.

SMILES | NSD2 HMT inh | MITF TRPM1 HTS | TRPM1 prom inh | PfHsp90 yeast 2 | N-glyco inh | Wnt act
CCCc1nc2oc3c(NCCN(C)C)ncnc3c2c2c1CCCC2 | 7 | nt | 76* | 11 | -6 | nt
COc1ccc(C(=O)COC(=O)c2ccccc2O)c(OC)c1 | 1 | 65 | -57 | -7 | -2 | 50*
CCOc1ccc(S(=O)(=O)NCc2ccccn2)c(C)c1C | -5 | 0 | 1 | 93* | 1 | -2
Cc1ccc(S(=O)(=O)N(C)c2ccc(C(=O)NCc3ccccc3F)cc2)cc1 | -1 | -8 | 10 | 15 | -5 | -2
COC1=CC(=O)C=C(OC)C1=O | nt | -48 | 54 | 4 | -9 | -2
COc1ccc(C(=O)/C=C2\C(=O)Nc3ccc(Br)cc32)cc1 | 0 | -4 | 1 | 144* | 6 | -2
Cn1cccc1/C=C1\CCc2ccccc2C1=O | 15 | 5 | -7 | 33 | -17 | 34*
O=[N+]([O-])c1ccc2nc(-c3ccccc3)[nH]c2c1 | -2 | 103* | -103 | -7 | -2 | 68*
CC(=O)OCCNc1cc(Sc2nc3ccccc3[nH]2)c2nonc2c1[N+](=O)[O-] | 1 | -80 | 80* | 1 | -2 | -5
O=C(Nc1nc2ccccc2[nH]1)c1cccs1 | 1 | 62 | -59 | 9 | -8 | 46*
Nc1ccc(-c2cc(NC=O)c3ncc(-c4cccc(C(F)(F)F)c4)n3c2)cn1 | 7 | nt | nt | nt | 29* | -1
CCCCOC(=O)c1ccc(Nc2ncnc3nc[nH]c23)cc1 | nt | 78 | -81 | -4 | 0 | 13
O=c1c2cccc3c2c(nn1CN1CCOCC1)-c1ccccc1-3 | nt | -27 | 26 | -69 | 9 | nt
Cc1ccc(C(=O)N2CCCC(C(=O)c3ccc(Cl)cc3C)C2)cn1 (stereo not given) | 3 | -11 | 11 | 7 | -1 | -1
CCCCCCCCCCCCCCCC[N+](C)(C)CCN(Cc1ccc(OC)cc1)c1ncccn1 | nt | -103 | 103* | 106* | -15 | nt
COc1cccc(/C=C/c2ccccn2)c1O | 3 | 67 | -60 | -26 | -9 | 42*
C=CCCC(=O)N1CCC(C(=O)NC2CCCc3ccccc32)CC1 (stereo not given) | -2 | nt | nt | nt | nt | nt
COc1ccc(CNC(=O)c2ccc(C(C)(C)C)cc2)cc1 | -2 | 102* | -95 | -11 | -1 | 6
Cn1c(=NN=Cc2ccccc2OCCO)sc2ccccc21 | -1 | nt | nt | nt | 0 | 43*
CCc1ccc(NC(=O)CSc2nncn2-c2cccnc2)cc1 | 2 | 94* | -93 | -7 | -1 | 9
O=C1/C(=C/c2ccc([N+](=O)[O-])cc2)C=C(c2ccccc2)N1c1ccc(O)cc1 | 0 | -67 | 68* | -9 | -7 | -2
CCOC(=O)c1cc([N+](=O)[O-])c([N+](=O)[O-])cc1NC(C)=O | 30 | -88 | 88* | 100* | 1 | -2
O=C(N/N=C\c1c(O)ccc2ccccc12)c1ccc(O)cc1 | 2 | nt | 36 | -2 | -6 | 0
COc1ccc(NC(=O)Cn2c(=O)oc3cc(S(=O)(=O)N4CCCC4)ccc32)c(OC)c1 | nt | nt | nt | -2 | -1 | -2
NC(=O)c1ccccc1OCC(=O)Nc1ccc2c(c1)OCCO2 | -1 | 96* | -93 | 20 | 1 | 22
SMILES | NSD2 HMT inh | MITF TRPM1 HTS | TRPM1 prom inh | PfHsp90 yeast 2 | N-glyco inh | Wnt act
CCn1ccc(C(=O)Nc2ccccc2Cl)n1 | -2 | 85* | -86 | 6 | -5 | nt
COc1ccc(NC(=O)Nc2nccs2)cc1 | -3 | 33 | -29 | -2 | 12 | nt
c1coc(CN(Cc2cccs2)Cc2nnnn2C2CCCCC2)c1 | nt | -8 | 8 | -21 | -4 | nt
CCCCc1c(-c2ccccc2OC)ncn1Cc1ccccc1Cl | nt | nt | nt | nt | nt | -7
Oc1ccc(-c2nnc(SCc3ccccc3)o2)cc1 | -4 | 114* | -112 | -26 | 0 | 17
CCN(CC)CCNc1ccc(CO)c2sc3ccccc3c(=O)c12 | nt | -26 | 29 | 18 | 21 | 1
Cc1n[nH]c(C)c1S(=O)(=O)NCCc1ccccc1F | -7 | nt | nt | nt | nt | nt
COc1ccc2c(c1)CCc1c(C(=O)N3CCCCCC3)noc1-2 | -9 | 121* | -115 | nt | -2 | nt
COc1cc(/C=C(\C#N)c2nc3ccc(C)cc3[nH]2)c([N+](=O)[O-])cc1OC | 0 | 18 | -18 | 2 | 2 | 0
CCN1CCN(c2cc3c(nn2)Oc2ccccc2N3C)CC1 | 12 | 82* | -75 | 20 | -2 | nt
COc1ccc(N2CCN(C(=O)c3ccc(Br)cc3)CC2)c([N+](=O)[O-])c1 | 7 | -6 | 9 | 105* | 5 | -2
CCCN1C(=O)c2[nH]nc(-c3ccccc3)c2C1c1ccc(C)cc1 (stereo not given) | 1 | nt | nt | nt | nt | -2
COC(=O)c1cc(=O)n(Cc2ccco2)c(=Nc2ccccc2)s1 | 5 | nt | nt | nt | nt | 7
COC(=O)c1cc2c(c3c4cc(F)ccc4n(C(=O)c4ccccc4)c13)C(=O)N(C1CCCCC1)C2 | nt | nt | nt | nt | nt | 3
C=CCC1(CC=C)CCCN1C(=O)C1CCC(=O)N(CCc2ccccc2)C1 (stereo not given) | -6 | 103* | -102 | nt | -4 | 29
Cc1cc(NC(=O)c2noc3c2CCCCC3)no1 | 1 | 70 | -107 | -7 | -7 | 7
Cc1ccc(N2C(=O)N(CC(=O)Nc3cccc(Cl)c3)C(=O)C2C)cc1 (stereo not given) | -2 | 6 | -3 | 7 | 0 | 10
c1ccc2c(c1)NC(c1ccncc1)n1c-2nc2ccccc21 (stereo not given) | 0 | 28 | -23 | -17 | -7 | 56*
COC(=O)CSC1=C(C#N)C(=O)NC(c2ccccc2)S1 (stereo not given) | 11 | -74 | 74* | 12 | 3 | -1
Cc1cc(N2CCN(C(=O)OC(C)(C)C)C[C@@H]2C)ccc1N1CCS(=O)(=O)CC1 | -1 | nt | nt | nt | nt | 4
O=C(Nc1ccc2c(c1)CCC2)c1cccc(F)c1 | -3 | 95* | -83 | 15 | -6 | 21
Cc1nn(-c2nc3ccccc3[nH]2)c(N)c1-c1ccccc1 | 15 | 68 | -65 | 4 | -1 | 55*
O=C(c1cc(-c2cccc(Cl)c2)on1)N1CCCC1 | -7 | 35 | -38 | 17 | 0 | 40*
CCCOc1ccc(Cl)cc1/C=C1/C(=O)ON=C1C | 0 | -27 | 26 | 4 | 1 | -2
C(=Cc1c[nH]c2ccccc12)c1nccc2ccccc12 | -15 | 28 | -27 | 10 | -17 | 42*
Nn1c(SCc2ccccc2F)nnc1-c1ccccn1 | nt | nt | nt | nt | 3 | 41*
CC1CC(NC(=O)C2(C)CC2(Cl)Cl)CC(C)(C)C1 (stereo not given) | -2 | 0 | 3 | nt | 1 | nt
